L3MBTL1 inh: qHTS Assay for the Inhibitors of L3MBTL1; Lethal(3)malignant brain tumor-like protein 1 (Homo sapiens), Q9Y468; AlphaScreen L3MBTL1–H3K9me1 peptide binding; Potency, µM (titrated, usually from 57.1 µM), usual class: inhibitors; 230,000 compounds, 0.66% hits; AID 485360, 2010; note: nearly all actives have a fitted effect of over 60% in size
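L3MBTL1 50 nM + b-AHA-H3(1-15)K9me1 75 nM, 30 min RT; compound added, 30 min RT; streptavidin donor/Ni-chelate acceptor beads 10 ug/mL each final, 30 min RT dark; AlphaScreen read.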
JMJD2A Tudor inh: qHTS Assay for Inhibitors of JMJD2A-Tudor Domain | Lysine-specific demethylase 4A (Homo sapiens), O75164 | AlphaScreen JMJD2A-Tudor / H3K4me3 peptide binding | Potency, µM (titrated, usually from 114 µM), actives largely listed as inhibitors | 390,000 compounds, 4.4% hits | AID 504339, 2011; note: nearly all actives have a fitted effect of over 50% in size
HP1b chromo inh: HTS for Inhibitors of HP1-beta Chromodomain Interactions with Methylated Histone Tails | AlphaScreen HP1-beta / biotin-H3K9me3 peptide binding | Potency, µM (titrated, usually from 114 µM), usual class: inhibitors | 390,000 compounds, 0.56% hits; note: nearly all actives have a fitted effect of over 70% in size
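Compound inhibition of the preformed complex between 50 nM HP1-beta and 50 nM biotinylated H3K9me3 peptide was read by AlphaScreen. Buffer was PBS pH 7.4 with 0.01% Tween-20. Incubations ran 30 min at room temperature, with 10 ug/mL donor/acceptor beads.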
BAZ2B inh: qHTS Assay for Inhibitors of BAZ2B; Bromodomain adjacent to zinc finger domain protein 2B (Homo sapiens), Q9UIF8; AlphaScreen BAZ2B-H3K14Ac peptide displacement; Potency, µM (titrated, usually from 114 µM), hits mostly inhibitors; 360,000 compounds, 4.4% hits; AID 504333, 2011; note: nearly all actives have a fitted effect of over 60% in size
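BAZ2B 50 nM plus b-H3(5-23)K14Ac 50 nM, PBS pH 7.4/0.01% Tween-20, 30 min RT; compound added (max 110 uM), 30 min RT; streptavidin donor/Ni-chelate acceptor beads 10 ug/mL final, 20 min dark; AlphaScreen read.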
G9a inh: qHTS Assay for Inhibitors of Histone Lysine Methyltransferase G9a; Potency, µM (top dose mostly 102 µM), usual class: inhibitors; G9a H3K9 monomethylation, AlphaScreen, 2 h; AID 504332, 2011; Histone-lysine N-methyltransferase EHMT2 (Homo sapiens), Q96KQ7; 350,000 compounds, 8.8% hits; note: nearly all actives have a fitted effect of over 75% in size
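AlphaScreen detection with an anti-monomethyl H3K9 antibody quantified product after a 2 h room-temperature reaction containing 500 nM biotinylated H3K9 peptide, 20 µM SAM and 20 nM enzyme, which had been preincubated 15 min with compound.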
A number is an active result; – = inactive; ? = inconclusive; · = no result given; [ ] = dose if it differs, or a comment. Compounds with a hit are over-represented: about 11% of the library has one in this group of screens. Calls come from the whole dose curve; as a rule, active = well fitted inhibition curve with a large enough effect; inconclusive = small, poorly fitted or top-dose-only effect; inactive = no such curve, though single readings can be large or run the other way.

SMILES	L3MBTL1 inh	JMJD2A Tudor inh	HP1b chromo inh	BAZ2B inh	G9a inh
CCOc1ccccc1NC(=O)Nc1ccc2c(c1)CCC2	·	–	–	–	–
Cc1cccc(-n2c(O)c(C=NCc3ccccn3)c3ccccc3c2=O)c1	–	–	–	?	–
Cc1cc(C)nc(SCc2nnc(SCC(=O)Nc3nc(-c4ccccc4)cs3)n2-c2ccccc2)n1	·	79µM	–	–	?
CCCOc1ccc(OC(=O)c2cn(-c3ccc(OC)cc3)c(=O)c3ccccc23)cc1	·	–	–	–	–
COC(=O)c1sc2ncn(CC(=O)N(C)C3CCCCC3)c(=O)c2c1C	·	–	–	–	–
COc1ccc(N2CCN(C(=O)COC(=O)COc3cc(C)cc(C)c3)CC2)cc1	–	–	–	?	31.6µM
O=C(NCc1ccccn1)C(=O)N/N=C/c1ccccc1O	·	25µM	–	40µM	–
CCC(=O)/C=C1/Sc2ccc(OC)cc2N1CC	–	–	–	–	–
CCCCC1CN2CCc3c([nH]c4ccccc34)C2(C)C1 (centres undefined)	–	–	–	?	79µM
CCc1cccc(CC)c1NS(=O)(=O)c1ccc2c(c1)CCN2C(=O)C1CC1	·	–	–	·	–
Cc1cccn2c(=O)c3cc(C#N)c(=NC(=O)c4cccs4)n(CC(C)C)c3nc12	–	–	–	–	–
O=C(NCCCN1CCc2ccccc2C1)C1CCN(c2nnc(-n3cccc3)s2)CC1	–	?	–	–	50µM
Cc1cc(C(=O)COC(=O)CCc2nc3ccccc3s2)c(C)n1C	–	?	–	50µM	?
COc1ccc(-c2cn3nc(SCC(=O)Nc4cccc(C)c4C)ccc3n2)cc1	·	–	–	–	–
Cn1c(C(=O)NCCN2CCOCC2)cc2c(=O)n(C)c3ccccc3c21	·	–	–	–	?
Oc1c(CN2CCOCC2)cc(CN2CCOCC2)c(O)c1CN1CCOCC1	·	7.94µM	8.91µM	·	·
CCN1C(=O)/C(=C2\Sc3ccccc3N2CC)OC1=S	–	?	–	–	–
COc1ccc(Br)cc1C1N2CC3(C)CN1CC(C)(C2)C3=O (centres undefined)	–	–	–	–	–
CN(C)CCCN(C(=O)CCS(=O)(=O)c1ccccc1)c1nc2cc3c(cc2s1)OCO3	·	–	–	–	·
O=C(CSc1nnc(CNC(=O)c2ccccc2)n1-c1cccc(Cl)c1)Nc1ccccc1F	·	–	–	–	–
COc1ccccc1-c1ccc(SCC(=O)NCCc2ccccc2)nn1	–	–	–	–	–
O=C(CCN1C(=O)/C(=C\c2cccs2)SC1=S)Nc1ccccn1	?	–	–	?	?
Cc1nn(-c2cccc(C(F)(F)F)c2)c(Cl)c1/C=N/Nc1cccc(C(=O)O)c1	–	?	–	?	?
CCCC(=O)C1C(=O)CC(C)(C)C(c2cc(C)no2)C1=O (centres undefined)	–	50µM	–	–	?
NC(=S)N/N=C/c1c(O)ccc2ccccc12	·	56.2µM	–	2.51µM	·
SMILES	L3MBTL1 inh	JMJD2A Tudor inh	HP1b chromo inh	BAZ2B inh	G9a inh
O=C(COC(=O)c1ccc2ncsc2c1)NC(=O)c1ccccc1	–	25µM	–	79µM	?
O=C(C[n+]1cc(Br)cc(Br)c1)c1ccc(-c2ccccc2)cc1	·	?	–	?	25µM
CCOC(=O)C1Cc2cc3c(cc2C1=O)CC(C(=O)OCC)C3=O (centres undefined)	–	·	·	–	35µM
Cc1ccc(C)c(N2CCN(C(=O)CCc3c(C)nn(-c4ccc(N5CCCC5)nn4)c3C)CC2)c1	·	–	–	–	–
COc1ccc(-n2ccc(=O)c(C(=O)Nc3ccc(S(=O)(=O)Nc4nccs4)cc3)n2)cc1	·	56.2µM	–	?	?
CCN(CC)C(=O)CSc1nc(N)c2c3c(sc2n1)CC(C)CC3 (centres undefined)	·	–	–	–	–
CCOc1ccc(C2C(C(=O)c3ccc(C)o3)=C(O)C(=O)N2c2nc(C)c(C(=O)OC)s2)cc1 (centres undefined)	·	?	–	–	10µM
Cc1ccc(CN2CCC(C(=O)NCCC(C)C)CC2)o1	–	45µM	?	?	32µM
CCOC(=O)c1[nH]c2ccccc2c1NC(=O)NC(C)C	–	–	–	–	–[12.7 µM]
C=CCN1C(=O)/C(=c2\sc3nc(=O)c(Cc4ccccc4Cl)nn3c2=O)c2ccccc21	–	71µM	?	?	11µM
COc1ccccc1CNC(=O)C1CCN(C2=NS(=O)(=O)C(c3ccc(C)c(C)c3)=C2C)CC1	·	56.2µM	–	–	–
O=C(C[n+]1cc(Br)cc(Br)c1)c1ccc(Cl)cc1	·	–	–	–	?
CCCc1c(C(=O)NNc2cccc(Cl)c2)cnn1-c1ccccc1	–	?	–	–	35µM
COc1ccccc1N1CCN(S(=O)(=O)c2c[nH]c(=O)[nH]c2=O)CC1	–	–	–	–	20µM
Nc1nc(N)nc(-c2cc(O)ccc2O)n1	–	–	–	–	–[0.501 µM]
O=S(=O)(c1ccc(F)cc1)N1CCC(n2c(C(F)(F)F)nc3cccnc32)CC1	·	–	–	–	–
Cc1c(-c2cc(Br)ccc2O)nc2cc3c(cc2c1C)OCO3	·	–	–	–	45µM
COc1ccc(NC(=O)N2CCN(c3cc(-c4noc(C)n4)ccc3C)CC2)c(OC)c1	·	–	–	–	–
Cc1cc(C)n2nc(SCC(=O)N3CCN(c4ccc(F)cc4)CC3)nc2n1	–	–	–	–	–
Nc1ncnc2c1ncn2C1CCCO1 (centres undefined)	–	–	–	–	–
CC1(C)CC(=O)C=C(Nc2ccc(O)c(C(=O)O)c2)C1	–	–	–	–	45µM
Cc1cccc(N2CCN(CC(O)COc3ccc4ccccc4c3)CC2)c1 (centres undefined)	·	–	–	·	·
CN(C)CCCNC(=O)c1cc(C(=O)c2ccccc2)c[nH]1	·	–	–	–	–[2.33 µM]
COCCN(C(=O)COC(=O)Cc1cccc2ccccc12)c1c(N)n(Cc2ccccc2)c(=O)[nH]c1=O	·	–	–	–	·
CCCCON1C(=O)c2cccc3cccc(c23)C1=O	–	–	–	?	–
COc1ccc(C(=O)NCC(c2ccc(N(C)C)cc2)N2CCc3ccccc32)cc1OC (centres undefined)	·	20µM	?	20µM	25µM
O=C(CCCN1C(=O)/C(=C/c2ccccc2Cl)SC1=S)Nc1ccccn1	?	18µM	?	?	13µM

Assay outcomes deposited in PubChem BioAssay by National Center for Advancing Translational Sciences (NCATS).
